Screening results from PubChem.
Rows were chosen to be rich in hits. Some 6.8% of all compounds tested hit in one or more screens of this group.
Spn MK inh – S. pneumoniae mevalonate kinase inhibition | purified MK, PK/LDH-coupled NADH absorbance 340 nm | 65,000 compounds, 0.48% hits | inhibition, % at 10 µM;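 active = ranked among the strongest by inhibition in the single 10 µM screen, a fixed top-ranked set picked for dose follow-up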
NADH enzymes – blocks coupling enzymes of NAD/NADH assays. coupled PK/LDH NADH assays, four targets. IC50, µM (titrated, usually from 10 µM), without a hit: at the top dose inhibition. 65,000 compounds, 0.02% hits. AID 774;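 active = single-dose screening hits from any of four coupled enzyme assays that gave an IC50 when retested across doses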;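 note: the DPM-DC format reads NADH fluorescence rather than 340 nm absorbance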
Fluor 339 460 – intrinsic fluorescence of library compounds, ex339/em460 – biochemical, MLSMR library, data from DPM-DC assay, artefact control, profiling panel | compound autofluorescence, ex339/em460 nm, NADH buffer; active compounds read high; 1 = no-compound wells, NADH background | 65,000 compounds, 5.5% hits | fluorescence fold increase at 10 µM | AID 709;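 active = at 10 µM, mean starting fluorescence two-fold or more over control wells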;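 note: signal is the first read of a kinetic run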
Spn PMK inh – inhibitors of Streptococcus pneumoniae phosphomevalonate kinase | purified PMK, PK/LDH-coupled NADH absorbance 340 nm | inhibition, % at 10 µM | 65,000 compounds, 0.49% hits | AID 539;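 active = top-ranked compounds by inhibition in the single 10 µM screen, taking a fixed number of the strongest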;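 note: 0% = full reaction with DMSO carrier and 100% = background rate without enzyme reaction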
Abs 340nm – compounds absorbing at 340 nm. compound absorbance at 340 nm, fold over control. fold change at 10 µM. 65,000 tested, under 10 active. AID 708;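 active = at 10 µM dose, initial 340 nm absorbance at least 2 fold that of control wells; inactive = change under 2 fold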;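 note: initial absorbance extrapolated from kinetic A340 decline of NADH oxidation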
DPM-DC inhibit – blocks S. pneumoniae diphosphomevalonate decarboxylase | calls only at 10 µM | AID 556 | purified DPM-DC, PK/LDH coupled NADH fluorescence | 65,000 compounds, 0.49% hits;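 active = the 320 compounds with the highest percent inhibition in the single-dose primary screen, excluding strongly autofluorescent ones, cut at about 32% in these data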;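 note: kinetic rate of NADH fluorescence loss reporting ADP formed by the decarboxylase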
Numbers without * were called inactive; i = inactive; x = no result given; + = active, no number.

SMILES	Spn MK inh	NADH enzymes	Fluor 339 460	Spn PMK inh	Abs 340nm	DPM-DC inhibit
CCOC(=O)C1=C(C)NC2=C(C(=O)CCC2)C1c1cccnc1 (centres undefined)	11	10%	2.1*	8	1.1	x
Cc1ccc(S(=O)(=O)N=C2SCCCS2)cc1	6	8%	0.77	7	1	i
CCc1nc(N2CCN(C(=O)c3ccccc3)CC2)c(C#N)c2c1COC(C)(C)C2	3	2%	2.3*	1	1.1	x
Cc1cc(C)c(C)c(OCC(=O)NCCN(C)C)c1	4	6%	1.1	13	1	i
Cc1cccc(NC(=O)c2cc3n(n2)C(C(F)(F)F)CC(c2ccc4c(c2)OCO4)N3)c1 (centres undefined)	0	3%	0.98	17	0.96	i
CCCC(=O)N(c1ccc2oc(=O)sc2c1)S(=O)(=O)c1ccccc1	0	2%	1	23	0.98	i
O=C(COc1ccccc1)Nc1nnc(-c2ccc(Cl)s2)o1	7	10%	2.1*	12	1.1	x
N#Cc1nc(COc2ccccc2)oc1NCCCn1ccnc1	4	2%	1.1	2	0.99	i
CCN(CC)C(=O)C1CCCN(Cc2ccc(OC)c(C)c2C)C1 (centres undefined)	56*	19%	1.2	0	1.1	i
CC(=O)Nc1cc2c(cc1C(C)=O)OCCO2	0	3%	3.6*	5	1.1	x
CC(=O)Nc1nonc1NC(=O)CSc1nc2ccccc2o1	0	5%	1	14	0.99	i
CC(=O)Nc1ccc(S(=O)(=O)c2c(N)n(CCN3CCOCC3)c3nc4ccccc4nc23)cc1	8	4%	2.3*	0	1.1	x
CCCOC(=O)c1ccc(Oc2cn[nH]c2-c2ccc(OC)cc2O)cc1	3	5%	1.1	12	1	i
O=C(CN(Cc1ccc(F)cc1)C(=O)Cn1nnc2ccccc21)NCC1CCCO1 (centres undefined)	11	4%	0.99	12	0.98	i
CC(C)CC(c1nnnn1C1CCCC1)N1CCN(C(=O)c2ccco2)CC1 (centres undefined)	7	7%	1.1	13	0.98	i
CC(C)OC(=O)CC1=NC(=O)CS1	15	5%	1.1	0	1	i
Cc1c(C)[n+](=O)c(-c2ccco2)c(C)n1[O-]	13	4%	1.1	0	1	i
CCCC(=O)Nc1ccc(-c2nc3cc(C)c(C)cc3o2)cc1	6	7%	3.8*	7	1	x
CC1(C)Cc2[nH]c(=O)c(C#N)cc2CS1	12	15%	1.3	7	1.1	i
COC(=O)c1[nH]c2cccc(OC)c2c1NC(=O)CCN1CC(C)CC(C)C1 (centres undefined)	9	13%	2.7*	9	1.1	i
COCCn1nnnc1C(c1cc2cc(OC)ccc2[nH]c1=O)N1CCC(Cc2ccccc2)CC1 (centres undefined)	5	8%	2.1*	6	1	i
O=c1c2c3nc4ccccc4nc3n(CC3CCCO3)c2ncn1CCc1ccccc1 (centres undefined)	9	6%	2.9*	11	1	x
COc1ccc2nc(-c3ccccc3)[nH]c2c1	6	4%	2.3*	1	1.1	x
CCOC(=O)c1sc2nc(-c3ccco3)c3c(c2c1N)CC(C)(C)OC3	9	11%	2	0	1.1	i
Nc1c(C(=O)NC2CCCCC2)nsc1C(=O)OCC(=O)NC1CCCCC1	11	17%	3.1*	11	1	i
SMILES	Spn MK inh	NADH enzymes	Fluor 339 460	Spn PMK inh	Abs 340nm	DPM-DC inhibit
COC(=O)c1ccc(C(=O)OC)c(N)c1	6	3%	4*	0	1	x
CCOc1ccccc1N1CSC2=C(C#N)C(c3c(OC)ccc4ccccc34)CC(=O)N2C1 (centres undefined)	10	7%	1.1	2	1.1	i
N#Cc1c(N)c(C#N)c(-c2ccc(O)cc2)c2c1CCCC2	8	3%	2.9*	2	1	i
O=C(NCc1ccco1)c1cccn2c(=O)c3sccc3nc12	9	2%	2.5*	0	1.1	x
O=C(NCc1ccc(F)cc1)C1CCC(=O)N1C1CCCCC1 (centres undefined)	3	9%	1.1	24	1	i
NC(=O)C1CC(=O)N(Cc2ccc3c(c2)OCO3)C(=Nc2ccccc2)S1 (centres undefined)	0	6%	1.1	18	1.1	i
Cc1ccc2c(c1)c1ncnc(N3CCOCC3)c1n2C	8	5%	3.8*	2	1	x
CCOC(=O)C1=C(NC(=O)c2ccc(Br)o2)Nc2ccccc2N=C1	33	29%	1.2	36*	1.1	i
COc1ccc(-c2cc(C(F)(F)F)nc(SCC(=O)Nc3cc(C)on3)n2)cc1OC	8	10%	3.8*	12	1.1	x
Cn1c(N)c(S(=O)(=O)c2ccc(Br)cc2)c2nc3ccccc3nc21	2	5%	3.8*	7	1.1	x
Cc1cccn2c(=O)c3cc(C(=O)N4CCc5ccccc54)n(C)c3nc12	8	9%	2.5*	10	1	i
Cc1nc(SCC(=O)NCC2CCCO2)c2oc3ccccc3c2n1 (centres undefined)	5	4%	1.1	8	1	i
Cc1cccc(C)c1NC(=O)Nc1cccs1	4	3%	1.1	6	0.99	i
O=C(Nc1ccc2oc(-c3ccccc3)nc2c1)c1ccncc1	7	4%	1.1	6	1.1	i
Cn1c(=O)cc(OCCCC(=O)Nc2ccccn2)c2ccccc21	1	6%	1	13	0.99	i
c1ccc2c(c1)nc(N1CCOCC1)c1c3ccccc3[nH]c21	7	8%	3.6*	9	1.1	x
CCOC(=O)CCNCC1COc2ccccc2O1 (centres undefined)	5	2%	1.1	0	1	i
CSc1ccc(-c2cc(=O)c3ccccc3o2)cc1	0	3%	2.9*	14	1.1	x
O=c1c2ccccc2nc(-c2ccccc2)n1Cc1ccco1	8	4%	1.2	3	0.99	i
O=C(Cn1c(=O)oc2ccccc21)N1CCCCC1	8	3%	1.1	0	1	i
COc1ccc2cc3cc(C(=O)NCCCN4CCOCC4)oc3nc2c1	0	2%	5.1*	4	1.1	x
CCOc1ccc2[nH]c(C)c(CN3CCOCC3)c(=O)c2c1	7	13%	1.6	16	1.1	i
COc1ccc2[nH]c(=O)c(CN(Cc3ccc(C)cc3)Cc3nnnn3CC3CCCO3)cc2c1 (centres undefined)	12	15%	2.1*	13	1.1	i
